Measured values published in paper PMC7819943, “Rice protein-binding microarrays: a tool to detect cis-acting elements near promoter regions in rice”.
Whole data set: some 39,000 sequences, median “fluorescence intensity (a.u.)” near 4,300, cut for the highest 2% near 39,000. For the sample, the highest values were picked, then their nearest neighbours and some sequences at random.

Target: T1, OsSMF1 (Oryza sativa, UniProt Q6ZLB0 1-436)
T1 sequence: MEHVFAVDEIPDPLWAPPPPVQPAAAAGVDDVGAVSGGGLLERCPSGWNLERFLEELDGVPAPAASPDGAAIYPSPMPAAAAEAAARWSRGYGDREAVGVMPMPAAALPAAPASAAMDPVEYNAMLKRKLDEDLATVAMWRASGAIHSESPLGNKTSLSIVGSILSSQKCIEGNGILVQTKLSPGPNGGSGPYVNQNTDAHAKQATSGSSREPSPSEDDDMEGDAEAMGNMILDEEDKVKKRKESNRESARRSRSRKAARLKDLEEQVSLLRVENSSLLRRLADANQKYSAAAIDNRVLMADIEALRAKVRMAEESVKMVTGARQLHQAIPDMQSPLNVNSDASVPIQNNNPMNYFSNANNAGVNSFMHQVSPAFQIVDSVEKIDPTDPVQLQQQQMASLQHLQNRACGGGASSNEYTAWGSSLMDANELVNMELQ
Assay: protein-binding microarray (RPBM); PBS, 2% BSA, 51.3 ng/ul salmon testes DNA, 50 uM zinc acetate, 200 nM TF, 25 C, 1 h; high values mean tight binding
Details: protein: recombinant; tags: N-terminal polyhistidine and DsRed monomer fusion (pET32a); chain copies: 2; label: CyDye5-dUTP incorporated in the synthesized complementary strand; 3' TTTTT single-stranded linker to array surface; dsDNA, one strand shown
Summary of the method: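 Per-feature fluorescence intensity (arbitrary units), read on an Axon 4000B scanner, is the binding signal. Transcription factors carrying an N-terminal polyhistidine tag and DsRed fusion were expressed in E. coli BL21-CodonPlus and purified on Ni–NTA. A custom Agilent array, made double-stranded by primer extension with Cy5-dUTP and blocked with 2% BSA, was incubated with 200 nM protein in PBS, 2% BSA, salmon testes DNA and 50 µM zinc acetate at 25 °C for 1 h and then washed.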

Sequence	binding signal
TTCTCAGCCAATCCCCAGCTCACACGTGCCAACTCTTCCACGGAGTCACCTAGTGCAG	7630 fluorescence intensity (a.u.)
AGTTAATGGAGGAGCCACCGCCACGTAAGTGCCACGTAGGCGGAGTCACCTAGTGCAG	56200 fluorescence intensity (a.u.)
AAGTCTGCAGTTGCACTGGGAGTTGACAAAGAAGATGACGCGGAGTCACCTAGTGCAG	3550 fluorescence intensity (a.u.)
CTTTCTTTCTTTCTTTGTGCCCAACTCTGACACGACTCACCGGAGTCACCTAGTGCAG	5180 fluorescence intensity (a.u.)
TTAATTATTAAATTCTTTTCACTGTCTACTACTTGTTCCGCGGAGTCACCTAGTGCAG	22300 fluorescence intensity (a.u.)
CCCCTCCGCCTCGTCCCCATCGGCCACTGCCACCACCGCCCGGAGTCACCTAGTGCAG	3700 fluorescence intensity (a.u.)
ATACCTGATCCTACTTGTCATACACATATTTATCTTATAGCGGAGTCACCTAGTGCAG	3620 fluorescence intensity (a.u.)
ATCACTTCATTATCACATGACAGACCAACATATAATGATGCGGAGTCACCTAGTGCAG	44500 fluorescence intensity (a.u.)
TATAAAATTTCGCAATAACGACGAAAGTATTAAACGGACACGGAGTCACCTAGTGCAG	56200 fluorescence intensity (a.u.)
GGCCGGAGGGCGGCCTCGGTGGCGTGGAGTTGGCAGCGGGCGGAGTCACCTAGTGCAG	3770 fluorescence intensity (a.u.)
TGGGTTGAATATGAGCTTGAATATTGGTGGAGTGATACATCGGAGTCACCTAGTGCAG	3240 fluorescence intensity (a.u.)
GCGTCATCATGACATGCCACGTCAGCACATGGAGCGGGTTCGGAGTCACCTAGTGCAG	26100 fluorescence intensity (a.u.)
CCATTCCCAAAAGCAAAGCGAACCTAAGCTCGCTTCGTCTCGGAGTCACCTAGTGCAG	21000 fluorescence intensity (a.u.)
TTGCAGTGCCACCTCACCGCCACGTAGGATGATGACTAAGCGGAGTCACCTAGTGCAG	25800 fluorescence intensity (a.u.)
GAGTATTTGGCATGGTTGTAGCGTTGGTGACCTGAGTCATCGGAGTCACCTAGTGCAG	7270 fluorescence intensity (a.u.)
AGTACTAGTTGGAATCATATGTGTCTATGGAGTATATTTTCGGAGTCACCTAGTGCAG	3160 fluorescence intensity (a.u.)
TATATATTATACCATTAATGACTGATCCTACCCTCTCATACGGAGTCACCTAGTGCAG	3290 fluorescence intensity (a.u.)
TGCACTATTCTATATTATATTATGCAAGTTTATTTTACGACGGAGTCACCTAGTGCAG	3260 fluorescence intensity (a.u.)
ATCCTGTCACGGTCAGCCACGTCGCGGAGGGCAGTGCGACCGGAGTCACCTAGTGCAG	4580 fluorescence intensity (a.u.)
GCATGCTCTTCTGATCTGTAATCTCAGGCTCTATTACTCTCGGAGTCACCTAGTGCAG	3450 fluorescence intensity (a.u.)
TACAGTATGTTGTGGAAGGCCTTTGAATTATATTGCATTACGGAGTCACCTAGTGCAG	49000 fluorescence intensity (a.u.)
GTGTGCTCTTGCATACATACTTGGGCTTATCTAGCTGCGTCGGAGTCACCTAGTGCAG	5510 fluorescence intensity (a.u.)
ATTCACTGGAGGTGGTGCATCAGCATCACCAAAGCTAGCACGGAGTCACCTAGTGCAG	3970 fluorescence intensity (a.u.)

Sequence	binding signal
TTGTCCATCAATGGAGATGATGATGCCATGATCAAATGATCGGAGTCACCTAGTGCAG	3370 fluorescence intensity (a.u.)
TTTTCTTCTGTTCGTGTGCGTGCTCGCGCCTTTCTTGCTTCGGAGTCACCTAGTGCAG	4250 fluorescence intensity (a.u.)
GGGACGAGAGGAGCAACGCGCGGGCGCCGGCTGGCAAGAGCGGAGTCACCTAGTGCAG	3960 fluorescence intensity (a.u.)
TGCAGATGGTGCTGTGAAAGCTCTTGAACAGCAGGAAGGTCGGAGTCACCTAGTGCAG	43400 fluorescence intensity (a.u.)
CAATCCCACCTCGCGCGATGACTCCGCACCCGCCCCACCTCGGAGTCACCTAGTGCAG	7260 fluorescence intensity (a.u.)
TCGTGCTACAGATCTATAGCACACTACTCTTCTCTCTCTTCGGAGTCACCTAGTGCAG	3370 fluorescence intensity (a.u.)
CCCCTTCATGCCAGCACGCTCCCCACATCCACCCACCACCCGGAGTCACCTAGTGCAG	3320 fluorescence intensity (a.u.)
AAGTCGTTCACTCGGCAACGTGTCATCCGGATAGACGTTGCGGAGTCACCTAGTGCAG	6700 fluorescence intensity (a.u.)
TTCAAATGCCACCTAAGCGCCACGTCAACCCCATAGACTGCGGAGTCACCTAGTGCAG	39500 fluorescence intensity (a.u.)
GGAAATAGTAAATAGCTACTACCAAGCCATAAGCTTACTACGGAGTCACCTAGTGCAG	17900 fluorescence intensity (a.u.)
AACAAATATCGTTCCTCGGTGTCGTCATCGTGTTTGGATCCGGAGTCACCTAGTGCAG	6670 fluorescence intensity (a.u.)
CTTGCGATGCGTGGTGAGTGGTGACTGTAATGTAATGGAACGGAGTCACCTAGTGCAG	3450 fluorescence intensity (a.u.)
TGTGTCATGGCTGATGTCAGCTCAGCATATATATATTCAGCGGAGTCACCTAGTGCAG	14900 fluorescence intensity (a.u.)
GATAGGAGGGGATAACTTGTTTCATATTTTGTGCCGGGTTCGGAGTCACCTAGTGCAG	3710 fluorescence intensity (a.u.)
TGTACATTGTTTGAACTAATCAGTAATCATCACAGTGGTTCGGAGTCACCTAGTGCAG	3160 fluorescence intensity (a.u.)
AGCCTTGTCATGTAAACCTATCCTTTTGAGACACGTGCGTCGGAGTCACCTAGTGCAG	5780 fluorescence intensity (a.u.)
ACTGCTCACGCCTTAACTGCGCGTCTTAAGGTGGCGTGGCCGGAGTCACCTAGTGCAG	4310 fluorescence intensity (a.u.)
TCTGGTCTTTCCGCGTGTCGACGACCACGGTGGCGGTGCACGGAGTCACCTAGTGCAG	3540 fluorescence intensity (a.u.)
ACAAATACTGATACATATACCTATACGTATGCGTCACCGTCGGAGTCACCTAGTGCAG	8380 fluorescence intensity (a.u.)
TTTTCCAACTTACCTCCTTCATTTTCCACGCGCACATTTTCGGAGTCACCTAGTGCAG	65500 fluorescence intensity (a.u.)
GCTATTTATCTCATATGATGTCTTGGATGTTGTGTAGAAACGGAGTCACCTAGTGCAG	40600 fluorescence intensity (a.u.)
GAAACGATGGTTTGAGTACTGACTTGGCAATGCTGGTCATCGGAGTCACCTAGTGCAG	6280 fluorescence intensity (a.u.)
TAATTCCAAGCTTGTTTCACCGACCTGCCAAACTCGATTGCGGAGTCACCTAGTGCAG	3270 fluorescence intensity (a.u.)
